Bioassay records as filed in PubChem.
Sampled rows, rich in hits. Any-hit rate of the full collection: about 27%.
Pyk2 oligo antag – Pyk2 (human) oligomerization antagonism; Q14289; Q293 cells, Pyk2 FERM NanoBiT luminescence; hits give low values; z-score (the deposit names both 25 µM and 10 µM); 99,000 tested, 0.83% active; AID 1347419;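 active = Z-score of -3 or lower, scaled per plate to the spread of control and sample wells; inactive = z-score above -3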;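 note: negative z-score means lost luminescence so less FERM oligomerization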
CYP2C19 act – cytochrome P450 2C19 (human) activation; P33261; recombinant CYP2C19, luciferin-H EGE luminescence; hits give high values; 0 = fully inhibited enzyme, 1 = untreated enzyme; activation factor at 5 µM; 96,000 tested, under 10 active;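 active = activation factor of at least 2 at 5 µM in the primary screen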;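 note: 0 = wells with 2.5 mM tranylcypromine and 1 = vehicle-only wells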
Target sequence (P33261 whole entry, looked up): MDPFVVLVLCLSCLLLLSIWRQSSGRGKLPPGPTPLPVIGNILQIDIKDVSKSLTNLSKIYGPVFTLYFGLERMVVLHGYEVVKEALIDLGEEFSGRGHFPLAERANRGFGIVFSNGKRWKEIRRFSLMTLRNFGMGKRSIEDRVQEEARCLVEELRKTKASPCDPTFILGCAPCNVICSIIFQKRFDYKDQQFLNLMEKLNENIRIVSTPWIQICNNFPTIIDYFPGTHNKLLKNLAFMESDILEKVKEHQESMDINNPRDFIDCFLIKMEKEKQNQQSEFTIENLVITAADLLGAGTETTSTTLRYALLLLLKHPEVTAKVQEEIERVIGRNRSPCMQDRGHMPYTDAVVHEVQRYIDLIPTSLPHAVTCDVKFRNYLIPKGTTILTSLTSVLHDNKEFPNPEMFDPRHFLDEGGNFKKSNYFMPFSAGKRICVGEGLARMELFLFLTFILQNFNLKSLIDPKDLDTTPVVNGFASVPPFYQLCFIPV
CYP2C9 inhib – blocks human cytochrome P450 2C9. P11712. CYP2C9 Supersomes, luciferin-H conversion, luminescence. inhibition, % at 5 µM. 96,000 tested, 20% active. AID 777;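 active = blocking of liver enzyme CYP2C9 beyond about 50% at 5 µM, limit read from the data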
Cav32 inh – blocks human Cav3.2 T-type calcium channel; Cav3.2-expressing cells, Fluo-4 calcium fluorescence FDSS; hits give low values; 100,000 tested, 4% active; O95180; B-score at 10 µM;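 active = single-dose well whose peak fluorescence ratio is a statistical outlier from its plate by either plate-standardised score or position-corrected B-score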
CYP2C19 inh – blocks human cytochrome P450 2C19. P33261. CYP2C19 Supersomes, luciferin-H EGE luminescence, 30 min. inhibition, % at 5 µM. 96,000 tested, 21% active;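 active = CYP2C19 inhibition above a set limit at 5 µM in the primary screen, cut at about 50% in these data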;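 note: plate controls were negative control wells for no effect and 2.5 mM tranylcypromine positive control for full effect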
CYP2C9 activ – activators of human CYP2C9; recombinant CYP2C9, luciferin-H conversion, luminescence; hits give high values; factor 1 = untreated enzyme, 0 = blocked; AID 1024; 96,000 tested, 1.4% active; activation factor at 5 µM;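 active = activation factor of 2 or more for CYP2C9 at a 5 µM dose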;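 note: 0 = sulfaphenazole-blocked wells and 1 = vehicle-only wells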
Numbers without * were called inactive; nt = no result shown.

SMILES | Pyk2 oligo antag | CYP2C19 act | CYP2C9 inhib | Cav32 inh | CYP2C19 inh | CYP2C9 activ
Clc1ccc(CSc2nnc(-c3sccc3-n3cccc3)o2)cc1 | -3.2* | 0.7 | 46 | -1 | 34 | 0.5
Cc1cc(C(=O)NCc2cccs2)no1 | 0.41 | 1 | -5 | 0.15 | 1 | 1
CCn1cc(SCC(=O)NCC2CCCO2)c2ccccc21 (centres undefined) | nt | nt | nt | 0.19 | nt | nt
Cc1c(Cl)cccc1-n1c(SCC(=O)N(C)Cc2ccccc2)nnc1-c1ccncc1 | -1.5 | 0.1 | 83* | -0.79 | 90* | 0.2
O=C1CCCc2c1[nH]c1c(Br)cccc21 | -1 | 0.7 | -59 | 3.3 | 26 | 1.6
Cc1cccc(C)c1-n1c(SCC(=O)NCc2ccco2)nc2ccccc2c1=O | -1.3 | 0.6 | 32 | -0.38 | 44 | 0.7
Cc1ccc(NS(=O)(=O)c2cc(OCC(N)=O)c(C)cc2Cl)cc1C | -2.3 | nt | nt | -2.1 | nt | nt
CC1CC(C)CN(C(=O)CSc2nc(Cc3cccs3)nc3ccccc23)C1 (centres undefined) | 1.6 | 0.7 | 72* | -3.6 | 28 | 0.3
COC(=O)c1cccnc1-n1c(=O)c2cccnc2n(Cc2cccc(OC)c2)c1=O | nt | 0.2 | 43 | nt | 78* | 0.6
CCCOc1ccc(-c2cnc(N)s2)cc1 | -0.38 | 0.8 | 22 | 0.65 | 15 | 0.8
Cc1ccccc1NC(=O)Cc1nc(CSc2nnc(C3CCCCC3)n2N)cs1 | 0.86 | 0.5 | 84* | -0.66 | 55* | 0.2
C=C(C)CSc1nnc(CCNC(=O)OC(C)(C)C)o1 | -0.4 | 0.1 | 34 | 0.43 | 87* | 0.7
CN1C(=O)C2(c3ccccc31)N(C)CC(c1ccccc1)C21SC(=S)N(Cc2ccco2)C1=O (centres undefined) | -1.2 | 0.8 | 4 | -2.2 | 20 | 1
C=CCn1c(SCC#N)nc2c(c1=O)C(C)(C)Cc1ccccc1-2 | -3 | 0.7 | 41 | nt | 28 | 0.6
CSc1cccc(NS(=O)(=O)c2ccccc2)c1 | -0.43 | 0.7 | 66* | -1 | 30 | 0.3
O=C(OCC(=O)N1CCN(c2ccccc2)CC1)c1ccco1 | 0.23 | 0.7 | 12 | -0.46 | 25 | 0.9
CCOc1ccc(S(=O)(=O)Nc2ccc(S(=O)(=O)N3CCOCC3)cc2)cc1 | -1 | 0.8 | 60* | -0.44 | 22 | 0.4
Cc1[nH]c2ccccc2c1CCO | 0.11 | 0.9 | -23 | 0.25 | 12 | 1.2
C=CCN(C(=O)Cn1c(C(=O)OC)cc2oc(C)cc21)c1ccccc1 | -1.3 | 0.1 | 48 | -0.3 | 92* | 0.5
Cc1cc(C)n2nc(SCn3nnc4ccccc4c3=O)nc2n1 | 0.29 | 0.3 | 8 | 0.27 | 72* | 0.9
CS(=O)(=O)c1ccc(CNC(=O)C2(C(F)(F)F)C/C(=C\Cc3ccccc3)CCCO2)cc1 (centres undefined) | nt | nt | nt | -2.1 | nt | nt
O=C(c1ccco1)N1CCN(C(=O)C2CCCO2)CC1 (centres undefined) | 0.8 | nt | nt | 0.72 | nt | nt
O=C(c1ccc([N+](=O)[O-])cc1)N(C1=NCCCCS1)c1ccccc1 | 0.1 | 1 | -1 | -0.08 | 5 | 1
COCCNC(=O)C(c1ccncc1)N(C(=O)Cn1nnc2ccccc21)c1ccc(OC)cc1 (centres undefined) | 1.9 | 0.9 | 21 | 0.62 | 13 | 0.8
CCSc1nc(C)cc(Oc2ccc(=O)n(C)n2)n1 | 0.98 | 0.9 | 0 | nt | 11 | 1
SMILES | Pyk2 oligo antag | CYP2C19 act | CYP2C9 inhib | Cav32 inh | CYP2C19 inh | CYP2C9 activ
O=C1CCCc2c1[nH]c1ccccc21 | 0.18 | 1 | -119 | -0.099 | -2 | 2.2*
CN(C)CCNC(=O)COc1cccc(Cl)c1 | 0.44 | 0.3 | 56* | nt | 72* | 0.4
COc1cccc(NS(=O)(=O)c2ccc3[nH]cc(C(=O)NCCC(C)C)c(=O)c3c2)c1 | -1.7 | 0.9 | 70* | -0.85 | 13 | 0.3
COc1ccccc1-n1c(SCC(N)=O)nnc1-c1ccccc1 | -0.12 | 0.9 | -2 | 0.95 | 10 | 1
COc1ccc2nc(NC(=O)c3cccc(OCc4c(C)noc4C)c3)sc2c1 | -2.8 | 0.9 | 17 | nt | 10 | 0.8
O=C(Nc1nc2ccccc2s1)c1cnccn1 | 0.4 | 0.3 | 29 | -0.014 | 65* | 0.7
Cc1cc(C)c(C#N)c(SCC(=O)Nc2ccccc2C(N)=O)n1 | -1.1 | 0.7 | 2 | 1 | 31 | 1
Cc1cc(NC(=O)CCCC(=O)NCc2cccs2)no1 | -0.34 | 0.9 | -1 | 0.97 | 13 | 1
O=C(CSc1nc2ccccc2o1)Nc1cc(C(F)(F)F)ccc1N1CCOCC1 | -1.2 | 0.5 | 39 | -1.4 | 46 | 0.6
OCCNc1nc2ccc(Cl)cc2[nH]1 | 1.2 | 1.2 | -19 | 0.93 | -18 | 1.2
O=C(CN1CCOc2ccccc21)NC1CCCCCCC1 | nt | nt | nt | -1.4 | nt | nt
COc1ccc(-c2nc(NC(=O)CSc3nnc(C)s3)ns2)cc1 | -0.8 | 0.9 | 10 | 1.2 | 10 | 0.9
Cc1cc(NC(=O)CCC(=O)N(CC(=O)NCC2CCCO2)c2ccc3c(c2)OCCO3)no1 (centres undefined) | 0.61 | nt | nt | -0.052 | nt | nt
CC(C)CNS(=O)(=O)c1ccc(CCC(=O)Nc2ccc3c(c2)OCCO3)cc1 | -0.2 | 0.6 | 58* | -0.16 | 39 | 0.4
N#Cc1cc(C#N)c(N2CCN(c3ccccn3)CC2)nc1N | -0.65 | 0.3 | 44 | -1.4 | 65* | 0.6
CCCOc1ccc(C2C(=O)N(C3CCCCC3)CC(=O)N2C2CC2)cc1OC (centres undefined) | -0.12 | 1 | 35 | -2.2 | 0 | 0.7
CS(=O)(=O)NCCC1=CCCCC1 | 0.04 | 0.9 | 1 | nt | 6 | 1
CCCn1c(NCc2ccc3c(c2)OCO3)nc2ccccc21 | -1.2 | 0.4 | 30 | -1.5 | 59* | 0.7
O=C(CN1CCCC1)Nc1ccc(-c2nc3cc(NC(=O)CN4CCCC4)ccc3o2)cc1 | -0.51 | 0.9 | 0 | 0.84 | 14 | 1
COC(=O)c1ccccc1Sc1c(/C=N/OC(=O)c2ccccc2)c(C(F)(F)F)nn1C | -1.1 | 0.6 | 91* | -0.58 | 39 | 0.1
O=C(Nc1ccc(-n2cnnn2)cc1)C1CCC1 | -0.07 | 0.5 | 39 | 1.2 | 51* | 0.6
O=C(c1ccc(S(=O)(=O)N2CCCCC2)cc1)N1CCN=C1SCc1cccnc1 | nt | 0.9 | 31 | 0.16 | 6 | 0.7
C=CCSc1nc2nc(C)cc(C)n2n1 | 0.32 | 1.1 | -21 | -0.057 | -7 | 1.2
COc1ccc(-c2nc3cc(NC(=O)Cc4ccc(OC)c(OC)c4)ccc3o2)cc1 | -1.6 | 0.4 | 55* | -1.4 | 57* | 0.4
CC(C)c1nc(-c2c(N)n(C)c(=O)n(C)c2=O)sc1C(=O)C(C)(C)C | 0.93 | 0.2 | -1 | 0.014 | 76* | 1
CCOC(=O)c1c(NC(=O)COC(=O)Cn2c(C(F)(F)F)nc3ccccc32)sc(C)c1C | 0.11 | 1 | 36 | -3.3 | -1 | 0.6
